# According to PubChem BioAssay (Tox21):
# Results filed as inconclusive are left out. Where a call stands in place of a potency, no number is given. Values without a mark were called inactive. The source made the active and inactive calls. The call rests on the fitted dose curve; in most records, active means well fitted activation curve with a large enough effect in the repeat runs; inconclusive means weak or mixed curves; inactive means flat fitted curve, though single readings scatter.
# Experiment: A CellTox Green Cytotoxicity Assay to monitor cytotoxicity in HepG2 cells - 8 hour (AID 1224890); further: nearly all actives have a fitted effect of over 45% in size
# Details: CellTox Green fluorescence; series mostly up to 76.8 µM
# Excerpt: National Center for Advancing Translational Sciences [NCATS]
# NIH Chemical Genomics Center [NCGC]
# U.S. Environmental Protection Agency [EPA]
# National Institutes of Environmental Health Sciences [NIEHS]
# National Toxicology Program [NTP]
# Cell-based models are critical for drug discovery. Determining the natural cytotoxic effects resulting from test compounds is an essential research activity. A CellTox Green Cytotoxicity Assay to monitor cytotoxicity in real time of continues cell culture during 40 hours of the compound treatment was used to screen Tox21 10K library compounds in HepG2 cells. CellTox Green Cytotoxicity Assay is a nonlytic, homogeneous, biofluorescent method to measure cytotoxicity in cell culture after experimental manipulation. The assay system uses a proprietary asymmetric cyanine dye that is excluded from viable cells but preferentially stains the dead cell's DNA. […] Viable cells produce no appreciable increases in fluorescence. Therefore, the fluorescence signal produced by the binding interaction with dead cell DNA is proportional to cytotoxicity.
# The mixture of HepG2 cell suspension and reagents were dispensed at 600cells/6 ul/well in 1536-well tissue culture treated black solid bottom plates using a Multidrop dispenser. After the assay plates were incubated at a 37 C/5% CO2 incubator for 5 hours, 23 nL of compounds dissolved in DMSO, positive and negative controls was transferred to the assay plate by a pintool work station. The plates were incubated at 37 C for 40 hours. The fluorescence intensity were measured at 0h, 8h, 16h, 24h, 32h and 40h time points using ViewLux plate reader during compound treatment.
# Potency means the concentration at half of the fitted maximal effect.
SMILES,Potency,cytotoxicity increase
C=CCN1CCc2nc(N)sc2CC1,inactive,–
CN(C)CCc1c[nH]c2ccc(CS(=O)(=O)N3CCCC3)cc12,inactive,–
CC(=O)c1c(C)cc(C(C)(C)C)cc1C,43.6 µM (active),–
C[C@@H]1CCC[C@H](C)N1CCCC(O)(c1ccccc1)c1ccccn1 (stereo not given in full),inactive,–
CCOCCOCCOC(C)=O,inactive,–
CCCCC(O)/C=C(C)/C=C/C=C/C(=O)N1CCCC1=O (stereo not given),inactive,–
COc1cc2nc(N3CCN(C(=O)C4CCCO4)CC3)nc(N)c2cc1OC (stereo not given),inactive,–
Cc1cc(N)no1,inactive,–
CCCCCCCOC(C)=O,inactive,–
CC(C)(Sc1cc(C(C)(C)C)c(O)c(C(C)(C)C)c1)Sc1cc(C(C)(C)C)c(O)c(C(C)(C)C)c1,inactive,–
CCCCCCCCCCCCCCCCN(C)C,–,2.33% [at 6.97 µM]
CCCCCCCCC1CO1 (stereo not given),inactive,–
CC/C=C\CCCCCCCCCCOC(C)=O,inactive,–
COC(=O)C(c1ccccc1Cl)N1CCc2sccc2C1 (stereo not given),inactive,–
COC(=O)/C=C(\C)CCC=C(C)C,inactive,–
O=C(CCBr)N1CCN(C(=O)CCBr)CC1,inactive,–
CCCCN1C(=O)c2ccccc2C1=O,inactive,–
CN(C)CCc1c[nH]c2ccc(C[C@H]3COC(=O)N3)cc12,inactive,–
CC(CN1CC(=O)NC(=O)C1)N1CC(=O)NC(=O)C1 (stereo not given),inactive,–
CCN1CCN(C(=O)N[C@@H](C(=O)N[C@@H]2C(=O)N3C(C(=O)O)=C(CSc4nnnn4C)CS[C@H]23)c2ccc(O)cc2)C(=O)C1=O,inactive,–

SMILES,Potency,cytotoxicity increase
COC(=O)c1cc(Cl)c(NC(C)=O)cc1OC,inactive,–
O=S(=O)(O)CC(O)CCl (stereo not given),inactive,–
CC(C)C(C)C,inactive,–
Cc1ccccc1C#N,inactive,–
O=C[C@@H](O)[C@H](O)[C@H](O)CO,inactive,–
CC1(C)C(=O)C(C)(C)C1=O,inactive,–
O=c1[nH]c(=O)c2cn[nH]c2[nH]1,inactive,–
N=C(N)N,inactive,–
C=CCn1cc[n+](C)c1,inactive,–
CCCC(C)C(O)CC (stereo not given),inactive,–
NC(=O)CC[C@@H](N)C(=O)O,inactive,–
CC(=O)/C=C/C=C1/C2CCC(C2)C1(C)C (stereo not given),inactive,–
O=C(O)CCCCCCCCCC(=O)O,inactive,–
O=C1CC2(CCCC2)CC(=O)N1CCNCC1COc2ccccc2O1 (stereo not given),inactive,–
COc1ccccc1N1CCN(CC(O)COc2cc(OC)c(OC)c(OC)c2)CC1 (stereo not given),inactive,–
CC(=O)Nc1ccc(S(=O)(=O)Nc2cc(C)on2)cc1,inactive,–
C/C=C/C(=O)CCCC,inactive,–
C[C@@H](CN1CC(=O)NC(=O)C1)N1CC(=O)NC(=O)C1,inactive,–
COc1cc(NS(=O)(=O)c2ccc(N)cc2)ncn1,inactive,–
COc1cc(C(=O)NC2CCCNC2)cc(OC)c1OC (stereo not given),inactive,–
